# Among all 340,000 compounds or so, about 2,100 (0.62%) were called active.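 Rule for the calls: active = first-screen hits whose inhibition reached a set limit at any dose in the follow-up dose series; inconclusive = inhibition above the set first-screen limit but never retested; inactive = the rest.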 A selection follows. Entries with a potency or affinity are not part of this list.
# Target: Rac GTPase-activating protein 1 (Homo sapiens) (UniProt Q9H0H5)
# Test: MgcRacGAP GTPase-activating activity inhibitors, confirmation, biochemical, ADP Hunter fluorescence, primary and confirmatory (AID 624330);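 note: fluorescence reports GDP produced by GAP-driven GTP hydrolysis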
# Settings: MgcRacGAP-stimulated Rac1 GTP hydrolysis, at 30 µM, active compounds read high, GST-tagged Rac1 F28L mutant substrate
# Chain of Rac GTPase-activating protein 1 (Homo sapiens) (Q9H0H5 whole entry, looked up): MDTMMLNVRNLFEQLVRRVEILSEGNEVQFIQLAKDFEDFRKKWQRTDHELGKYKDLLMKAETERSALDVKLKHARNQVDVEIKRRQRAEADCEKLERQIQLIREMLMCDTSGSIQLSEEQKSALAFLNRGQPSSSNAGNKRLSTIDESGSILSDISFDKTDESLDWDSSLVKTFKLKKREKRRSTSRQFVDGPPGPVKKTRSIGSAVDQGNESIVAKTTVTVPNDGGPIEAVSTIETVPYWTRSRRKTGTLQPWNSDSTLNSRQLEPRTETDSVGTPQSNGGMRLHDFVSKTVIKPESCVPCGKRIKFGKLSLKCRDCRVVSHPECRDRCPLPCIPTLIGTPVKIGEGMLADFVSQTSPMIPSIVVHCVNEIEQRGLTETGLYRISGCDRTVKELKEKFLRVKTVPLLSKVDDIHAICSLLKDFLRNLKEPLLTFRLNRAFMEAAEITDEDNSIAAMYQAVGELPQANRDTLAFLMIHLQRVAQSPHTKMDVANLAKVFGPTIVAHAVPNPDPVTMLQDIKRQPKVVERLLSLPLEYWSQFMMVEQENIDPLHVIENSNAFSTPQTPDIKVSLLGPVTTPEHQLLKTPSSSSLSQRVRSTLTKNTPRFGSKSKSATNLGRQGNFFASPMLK
row,Structure (SMILES),inhibition
1,O=C(CCCn1c(=O)c2sccc2n(CC(=O)OCc2ccccc2)c1=O)NCc1ccco1,6.92% (inactive)
2,O=C(NCc1nnc2c(C(F)(F)F)cc(Cl)cn12)c1cccnc1,9.23% (inactive)
3,CC(OC(=O)Cc1ccsc1)C(=O)Nc1ccc(C(N)=O)cc1 (stereo not drawn),2.18% (inactive)
4,O=C(NC(=S)N(Cc1ccccc1)c1ccccn1)C1CCCCC1,7.13% (inactive)
5,COc1ccccc1NC(=O)NCc1ccccc1F,5.13% (inactive)
6,O=C(c1ccccc1)N1CCCC(C(=O)N2CCCCCC2)C1 (stereo not drawn),-4.85% (inactive)
7,CCCn1ccc2c(OCC(=O)Nc3ccc(NC(C)=O)cc3)cccc2c1=O,-3.32% (inactive)
8,O=C(c1cc(Cl)ccc1OCc1ccccc1)N1CCOCC1,6.74% (inactive)
9,CC(Oc1ccccc1)C(=O)NNC(=O)c1ccccn1 (stereo not drawn),3.78% (inactive)
10,COc1ccc([C@H]2CC(=O)C=C(c3ccccc3-c3ccccc3)C2)cc1,0.94% (inactive)
11,CCCC/C(O)=C1\C(=O)CC(C)(C)CC1=Nc1ccc(OC)cc1,3.47% (inactive)
12,O=C(Nc1ccc(F)cc1)Nc1nnc(Cc2ccccc2)s1,2.79% (inactive)
13,CCOc1cc(/C=N/NC(=O)COc2nc(C)cc(COC)c2C#N)ccc1O,16.6% (inactive)
14,COc1cc(/C=N/NC(=O)C(C)Nc2n[nH]c(=O)[nH]c2=O)cc(OC)c1O (stereo not drawn),11.1% (inactive)
15,COc1cc(/C=N/NC(=O)CCc2c(C)n[nH]c2C)ccc1O,3.71% (inactive)
16,COc1ccc(C=NNC(=O)CCCC(=O)NN=Cc2ccc(OC)c(OC)c2)cc1OC,2.12% (inactive)
17,COc1cc(/C=N/NC(=O)c2cc(-c3ccccc3)nc3ccccc23)ccc1O,21.3% (inactive)
18,COc1ccc(/C=N/NC(=O)CCc2n[nH]c(=O)[nH]c2=O)cc1OC,4.75% (inactive)
19,COc1cc(/C=N/NC(=O)CSc2cc(C)c(Br)cc2C)ccc1O,15.9% (inactive)
20,COc1ccc(/C=N/NC(=O)CNc2n[nH]c(=O)[nH]c2=O)cc1OC,10.5% (inactive)

row,Structure (SMILES),inhibition
1,CC(=O)c1ccc2ccccc2c1OC(=O)c1ccncc1,6.45% (inactive)
2,CSc1sc(-c2ccnc(SCC(=O)C(C)(C)C)n2)c2c1C(=O)CC(C)(C)C2,13.4% (inactive)
3,CCn1c(SCC(=O)Nc2ccc(F)cc2)nc2ccccc2c1=O,0.4% (inactive)
4,Cc1ccc(C(=O)N2CCC(C(=O)NCc3ccco3)CC2)cc1,5.06% (inactive)
5,COc1cc(OC)cc(C(=O)Nc2ncn[nH]2)c1,6.96% (inactive)
6,O=C1c2ccccc2C(=O)N1N=Cc1ccc2c(c1)OCO2,5.49% (inactive)
7,O=C1c2ccccc2C(=O)N1/N=C/c1ccc(O)c(O)c1O,-97.2% (inactive)
8,O=C1C2C3C=CC(CC3)C2C(=O)N1/N=C/c1ccc(O)cc1 (stereo not drawn),1.46% (inactive)
9,COc1cc(/C=N/N2C(=O)C3C4c5ccccc5C(c5ccccc54)C3C2=O)ccc1O (stereo not drawn),4.88% (inactive)
10,COc1ccc(/C=N/N2C(=O)c3ccccc3C2=O)cc1,-3.67% (inactive)
11,O=C1C2C3C=CC(CC3)C2C(=O)N1/N=C/c1ccccc1O (stereo not drawn),3.85% (inactive)
12,CC(NC(=O)C1CC(=O)N(c2ccc3c(c2)OCCO3)C1)c1ccccc1 (stereo not drawn),10.6% (inactive)
13,C/C(=N\NC(=O)C(c1ccncc1)N1CCOCC1)c1ccc(Br)cc1 (stereo not drawn),5.86% (inactive)
14,Cc1cccc(NC(=O)CN2C(=O)N/C(=C/c3cc(C)n(-c4cccnc4)c3C)C2=O)c1,-10.6% (inactive)
15,COc1ccccc1C(CNC(=O)c1cccc(S(=O)(=O)N2CCCc3ccccc32)c1)N(C)C (stereo not drawn),4.28% (inactive)
16,Cc1cc(C)nc(NS(=O)(=O)c2ccc(NC(=S)NC(=O)C(C)(C)C)cc2)n1,8.49% (inactive)
17,CC(=O)N1CCc2cc(S(=O)(=O)NCCCOC(C)C)ccc21,2.11% (inactive)
18,CC(=O)c1ccc(S(=O)(=O)N2CCC3(CC2)CC(=O)c2ccccc2O3)cc1,14.3% (inactive)
19,O=S(=O)(c1cccs1)N1CCN(c2ccccc2Cl)CC1,1.05% (inactive)
20,CC(=O)Nc1ccc(NC(=O)Cn2cnc3c(nnn3Cc3ccc(F)cc3)c2=O)cc1,1.41% (inactive)

row,Structure (SMILES),inhibition
1,CN(C)CCOc1ccc2ccccc2c1,25.2% (inactive)
2,c1ccc2cc(OCCOCCOc3ccc4ccccc4c3)ccc2c1,-0.76% (inactive)
3,CC1=C(C)CC2(SC1)C(=O)N(c1ccccc1)N=C2N (stereo not drawn),15% (inactive)
4,CC[C@@H](C)[C@@H](C(=O)N1CCN(C(=O)OC(C)(C)C)CC1)n1cc(CCCCNC(=O)OC(C)(C)C)nn1,7.52% (inactive)
5,Cn1c(-c2ccc(F)cc2)cnc1NCc1cc2c(cc1[N+](=O)[O-])OCO2,27.6% (inactive)
6,Cn1c(-c2ccc3c(c2)OCO3)cnc1NCc1ccccc1,30.7% (inactive)
7,COc1ccc(-c2cnc(NCc3cc4c(cc3[N+](=O)[O-])OCO4)n2C)cc1,28.1% (inactive)
8,Cn1c(-c2ccc3c(c2)OCO3)cnc1NCc1ccc(Cl)cc1,27.4% (inactive)
9,Cn1c(-c2ccc3c(c2)OCO3)cnc1NCc1cccc(O)c1,26.8% (inactive)
10,Cc1ccc(CNc2ncc(-c3ccc4c(c3)OCO4)n2C)cc1,30.1% (inactive)
11,COc1ccccc1N1CCN(S(=O)(=O)c2ccc(NC(C)=O)cc2)CC1,7.69% (inactive)
12,Cc1c(-c2ccccc2)nc2ccccc2c1C(=O)Oc1ccc([N+](=O)[O-])cc1,-7.74% (inactive)
13,Cc1ccc(S(=O)(=O)N2CC3(O)CN(C(=O)OC(C)C)N(C(=O)OC(C)C)CC3(OC(=O)NC3CCCC3)C2)cc1 (stereo not drawn),9.25% (inactive)
14,CC(=O)Nc1ccc(S(=O)(=O)NNC(=O)c2ccc([N+](=O)[O-])cc2)cc1,1.83% (inactive)
15,COC(=O)CN1C(=O)C(O)(CC(=O)c2ccccc2)c2ccccc21 (stereo not drawn),9.4% (inactive)
16,CC(C)(C)OC(=O)NCCCCCNC(=O)c1nc[nH]c1C(=O)NCC(=O)OCc1ccccc1,5.97% (inactive)
17,CCN(CC1COc2ccccc2O1)C(=O)CN1C(=O)NC(C)(c2ccccc2)C1=O (stereo not drawn),1.68% (inactive)
18,NC(=O)c1ccc(NC(=O)COC(=O)c2cccc(Oc3ccccc3)c2)cc1,-3.55% (inactive)

# Reference: PubChem BioAssay AID624330 (Southern Research Specialized Biocontainment Screening …, 2012)
